From PubChem BioAssay
Hits are enriched below; roughly 3.2% of the tested compounds scored in any of these assays.
FBA Mtb inh: inhibitors of M. tuberculosis fructose-bisphosphate aldolase. P9WQA3. purified M. tuberculosis FBA, fluorescence read-out. inhibition, % at 1 µM. 360,000 compounds, 2.3% hits;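 also: 0% = vehicle and 100% = reference inhibitor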
Target sequence (P9WQA3 whole entry, looked up): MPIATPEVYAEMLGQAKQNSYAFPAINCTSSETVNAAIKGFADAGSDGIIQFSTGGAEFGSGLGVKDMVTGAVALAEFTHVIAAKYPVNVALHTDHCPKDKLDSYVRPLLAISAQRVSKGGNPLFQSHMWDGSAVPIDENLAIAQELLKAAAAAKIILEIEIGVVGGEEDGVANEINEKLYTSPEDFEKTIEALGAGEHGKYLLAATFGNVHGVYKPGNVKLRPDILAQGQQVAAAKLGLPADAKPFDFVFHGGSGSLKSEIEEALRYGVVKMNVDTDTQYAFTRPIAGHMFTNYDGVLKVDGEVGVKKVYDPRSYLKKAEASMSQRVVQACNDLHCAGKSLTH
GDH-TPI counter-1: GDH-TPI coupled enzyme inhibition counter-screen. inhibition, % at 4.8 µM. 360,000 compounds, 1.2% hits. AID 588335. GDH-TPI coupled enzyme counterscreen, NADH absorbance; in the data active = inhibition above about 30%;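 also: 0% = DMSO wells and 100% = wells lacking the enzyme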
SSB-PriA inh: inhibitors of Klebsiella pneumoniae PriA binding to SSB C-terminal tail | AlphaScreen SSBct-PriA binding, biotinylated peptide | inhibition, % at 33 µM | 430,000 compounds, 0.6% hits; in the data active = inhibition mostly above about 37%, no sharp cut-off; inactive = mostly below about 20%;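 also: plate controls were negative control peptide for no effect and reference peptide for full effect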
Mtb UGM inh: inhibitors of M. tuberculosis UDP-galactopyranose mutase; inhibition, % at 10 µM; 320,000 compounds, 0.06% hits; AID 504406; purified UGM, fluorescence polarization probe displacement; in the data active = inhibition above about 10%, passing the limit was not always enough; inconclusive = no clear call, values can overlap the other calls
Mtb bLac sens: beta-lactam sensitization of Mtb H37Rv; 330,000 compounds, 0.27% hits; M. tuberculosis H37Rv growth with meropenem, percent inhibition; inhibition, % at 25 µM; AID 434955; call rule not given here;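 also: growth measured after seven days incubation then overnight dye step; 0% = bacteria only wells and 100% = bacteria with antibiotic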
Rv3671c inh: inhibits the M. tuberculosis serine protease Rv3671c | inhibition, % at 5.96 µM | P9WHR9 | AID 2606 | 320,000 compounds, 0.048% hits; in the data active = inhibition above about 38%;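 also: extracellular domain of Rv3671c used as enzyme; 0% = enzyme with DMSO and 100% = no enzyme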
Mtb FBA inh conf: confirmation of M. tuberculosis fructose-bisphosphate aldolase inhibitors; shares compounds with FBA Mtb inh; purified M. tuberculosis FBA, fluorescence read-out; inhibition, % at 1 µM; 5,600 compounds, 78% hits; AID 651616;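 also: 0% = vehicle wells and 100% = reference inhibitor wells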
GDH-TPI counter-2: GDH-TPI inhibition counter-screen for FBA inhibitors; shares compounds with FBA Mtb inh; AID 652141; inhibition, % at 1 µM; GDH-TPI coupled enzyme counterscreen, fluorescence; 5,600 compounds, 81% hits; in the data active = inhibition above about 10%
* hit, by the source's call; ? = inconclusive; nt = not tested or not shown; + = active, no number. Rule as the data show it, unless noted: active = inhibition above about 27%; inactive = the rest.

SMILES | FBA Mtb inh | GDH-TPI counter-1 | SSB-PriA inh | Mtb UGM inh | Mtb bLac sens | Rv3671c inh | Mtb FBA inh conf | GDH-TPI counter-2
CCN(CC)C(=O)[C@H]1C[C@H](CC(=O)NC(C)(C)C)C(=O)N2CCc3c([nH]c4cc(-c5ccco5)ccc34)[C@]12C | 38* | 8 | -12 | nt | nt | nt | + | 140*
N#Cc1nc(-c2ccco2)oc1NCc1ccc(F)cc1 | 40* | 3 | 21 | 1 | -8 | 3 | 103* | 84*
Cc1ccnc2nc(C(=O)Nc3nc(-c4ccccc4Cl)cs3)nn12 | nt | nt | 38 | nt | nt | nt | nt | nt
O=C(/C=C/c1ccccc1)Nc1ccc2c(c1)C(=O)NC2=O | 12 | 26 | -3 | 3 | -1 | -15 | nt | nt
Cn1nc(CNC(=O)C2(c3ccc(Cl)cc3)CCCC2)cc1C1CC1 | nt | nt | 1 | nt | nt | nt | nt | nt
CCCNC(=O)C(=O)NCC1CCN(Cc2ccccc2)CC1 | nt | nt | -7 | nt | nt | nt | nt | nt
CCOC(=O)c1nc2ccccc2c(=O)[nH]1 | 1 | 8 | -4 | -1 | 0 | 6 | nt | nt
Cc1ccc(-c2nc3ccccn3c2Nc2ccccc2)o1 | 108* | 8 | 4 | 2 | -2 | -2 | 138* | 127*
O=C(NCc1cccs1)c1cc(-c2ccccc2)nc2ccccc12 | -1 | 9 | -5 | nt | 80 | -15 | nt | nt
Nc1ncccc1C(=O)OCC(=O)N1CCN(S(=O)(=O)c2ccc(Cl)cc2)CC1 | 62* | 23 | -2 | -2 | 1 | -11 | 9 | -4
COc1ccc2oc(C(=O)OCC(=O)N3CCCCC3C)c(C)c2c1 (stereo not given) | 63* | 1 | -17 | -2 | -4 | -2 | 195* | 169*
COCCNC(=O)c1c(NC(=O)c2ccco2)n(Cc2ccccc2)c2nc3ccccc3nc12 | 75* | 5 | nt | 0 | 57 | -7 | 65* | 65*
Fc1ccccc1CSC1=NCCN1 | nt | nt | 11 | nt | nt | nt | nt | nt
CN1CCCc2cc(C(CNC(=O)NC(C)(C)C)N3CCCC3)ccc21 (stereo not given) | nt | nt | -8 | nt | nt | nt | nt | nt
CNC(=S)N/N=C/c1ccc(-c2ccc(Cl)c([N+](=O)[O-])c2)o1 | -3 | 23 | nt | 0 | -4 | -7 | nt | nt
O=C(OCC(=O)N1CCc2ccccc2C1)c1ccc(O)cc1 | -2 | 4 | -6 | 2 | -4 | 8 | nt | nt
CCCCC(=O)Nc1cc(N(C)C)nc2ccccc12 | 35* | 14 | -8 | 0 | -5 | 7 | + | +
CN(C)NC(=O)c1cccc(Cl)c1 | 2 | 10 | -6 | -2 | -10 | 3 | nt | nt
O=S(=O)(c1ccccc1)N1CCC2(CC1)OCCS2 | nt | nt | -12 | nt | nt | nt | nt | nt
Nc1cc(-c2cccs2)ccc1C(=O)O | nt | nt | -4 | nt | nt | nt | nt | nt
O=C(O)CCc1nn2c3ccccc3n(Cc3ccccc3)c2nc1=O | 36* | 4 | 2 | -2 | -7 | 5 | 3 | 0
CC(C)N(C(=O)CSc1nnc(-c2ccncc2)n1-n1cccc1)c1ccccc1 | nt | nt | -2 | nt | nt | nt | nt | nt
COc1cc(OC)cc(C(=O)NCC2CCCO2)c1 (stereo not given) | -1 | -4 | -12 | -1 | -2 | -5 | nt | nt
CCCN1CCCc2cc(CCNC(=O)C(=O)Nc3cc(C)ccc3OC)ccc21 | nt | nt | -14 | nt | nt | nt | nt | nt
CCCCn1c(-c2ccccc2C)nc2cc3[nH]c(=O)c(C(C)C)nc3cc21 | 27 | 7 | -30 | 1 | 94 | 6 | nt | nt
SMILES | FBA Mtb inh | GDH-TPI counter-1 | SSB-PriA inh | Mtb UGM inh | Mtb bLac sens | Rv3671c inh | Mtb FBA inh conf | GDH-TPI counter-2
CN(C)CCCNC(=O)N1c2ccccc2Sc2ccccc21 | 59* | -14 | -4 | -1 | 8 | 1 | + | +
CN(C)CCSc1nc(N)c2c3c(sc2n1)CN(C)CC3 | 38* | 27 | 10 | 2 | -15 | -10 | 73* | 62*
CCCN1CCCc2cc(CCNC(=O)C(C)C)ccc21 | nt | nt | 59 | nt | nt | nt | nt | nt
Cc1cccc(S(=O)(=O)c2c(N)n(-c3ccccc3)c3nc4ccccc4nc23)c1 | 74* | 16 | -7 | 0 | 9 | 2 | 63* | 50*
CCOC(=O)c1[nH]c2ccc(OC)cc2c1NC(C)=O | 34* | 8 | 0 | -1 | 8 | 3 | 5 | -2
CCCCCOc1ccc(C2NC(=O)NC2=O)cc1 (stereo not given) | 1 | -3 | -11 | -1 | 6 | -3 | nt | nt
COC(=O)C1CCN(C(=O)COC(=O)c2cc(-c3ccccc3)nc3ccc(OC)cc23)CC1 | 83* | 22 | 1 | 1 | 38 | -27 | 58* | 51*
Cn1cccc2[nH]c(=O)nc1-2 | 37* | 9 | -13 | 0 | -5 | 7 | 78* | 54*
CCOC(=O)C/C(C)=N\Nc1nc(-c2ccccc2)cs1 | 69* | 14 | nt | 0 | 2 | 1 | 54* | 42*
C[C@]12c3[nH]c4cc(-c5ccco5)ccc4c3CCN1C(=O)[C@@H](CC(=O)NCCCn1ccnc1)C[C@@H]2C(=O)N1CCOCC1 | 28* | 10 | 6 | nt | nt | nt | -6 | -5
CC1=C(C(=O)N2CCOCC2)C(c2ccccc2F)C2=C(CC(C)(C)CC2=O)N1 (stereo not given) | 55* | 0 | -9 | -1 | -2 | 5 | 84* | 73*
Nc1nc2nccc(-c3cccnc3)n2n1 | 64* | 19 | -12 | 1 | -8 | -7 | -8 | -5
O=c1[nH]c2cc3c(cc2cc1CN(Cc1nnnn1CC1CCCO1)C1CCCC1)OCO3 (stereo not given) | 76* | 12 | -4 | 1 | -6 | -9 | 33* | 29*
Cc1cc(-c2cccs2)nn1CCNC(=O)N1CCOCC1 | nt | nt | -4 | nt | nt | nt | nt | nt
O=c1oc2ccc3ccccc3c2cc1-c1nc2ccccc2o1 | 46* | 8 | -10 | 2 | 99 | -6 | 73* | 67*
CC1CN(CC(O)Cn2c3ccccc3c3ccccc32)CC(C)O1 (stereo not given) | nt | nt | -2 | nt | nt | nt | nt | nt
CCOC(=O)C1CCCN(C(=O)c2cc(-c3ccco3)nc3ccccc23)C1 (stereo not given) | 84* | 5 | -8 | nt | 2 | -1 | + | 157*
Cc1cc(C)n(CCN2CCCN(C(=O)c3cn(C)nn3)CC2)n1 | nt | nt | -1 | nt | nt | nt | nt | nt
COc1cccc(COc2cn(C)c(C(=O)N3CCN(C(=O)c4ccco4)CC3)cc2=O)c1 | nt | nt | -3 | nt | nt | nt | nt | nt
CC(C)(C)OC(=O)NC1CCC(O)CC1 (stereo not given) | nt | nt | -1 | nt | nt | nt | nt | nt
NC(=NCc1ccccc1)NC(=O)c1nc(Cl)c(N)nc1N | 37* | 15 | -1 | 0 | 8 | -3 | 32* | 37*
COc1ccc2cc(-c3cc(C(=O)OCC(=O)NC4CCS(=O)(=O)C4)c4ccccc4n3)ccc2c1 (stereo not given) | 28* | 12 | -20 | 1 | -6 | -13 | 122* | 96*
N#C/C(C(=O)NCc1ccco1)=C1/N=C(NC(=O)c2ccccc2)c2ccccc21 | nt | nt | 6 | nt | nt | nt | nt | nt
CCOc1ccc(-c2ccc3nnc(SCC(=O)N4CCOCC4)n3n2)cc1 | nt | nt | -2 | nt | nt | nt | nt | nt
COC(=O)CN(c1ccccn1)S(=O)(=O)c1ccccc1 | 37* | 17 | -8 | -1 | -4 | 4 | 115* | 100*
Cc1ccc2cc3cc(C(=O)NC4CCCCC4)oc3nc2c1 | 39* | 14 | 3 | 0 | 4 | 1 | + | +
O=C(/C=C/c1ccco1)N/C(=C\c1ccco1)C(=O)NCCc1nc2ccccc2[nH]1 | -8 | 17 | 0 | 2 | -2 | 1 | nt | nt
